Measured values taken from PubChem BioAssay AID1159580 (chemical genetic matrix, 2015).
Values joined by “and” are separate entries in the source; they are usually repeats but may differ in a detail not shown here. Equal entries are not always repeated. Out of some 5,500 compounds screened, about 2,000 (36%) were called active. Inconclusive results (about 18%) are left out. Rule as the data show it: active = normalized growth mostly below about 0.91 (no sharp cut-off); inconclusive = no clear call, values can overlap the other calls; inactive = mostly above about 0.92. This is one part of the list.

Test: chemical genetic growth profiling, strain panel (AID 1159580);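 also: tested at 20 µM; growth read once vehicle control cultures reached saturation at 30 °C; 1 = growth at the plate median or of vehicle wells; lower values mean less growth of the strain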
Settings: S. cerevisiae deletion strains, growth OD

Measured: normalized growth

Cc1ccc(S(=O)(=O)NC(=O)NN2CCCCCC2)cc1
inactive: locus YAL013W, strain DEP1, active compounds read low 0.996 | locus YAL021C, strain ccr4, active compounds read low 0.999 | locus YAL026C, strain drs2, active compounds read low 0.974 | locus YAL030W, strain snc1, active compounds read low 0.991 | locus YAL040C, strain CLN3, active compounds read low 1.05 | locus YBL061C, strain skt5, active compounds read low 0.986 | locus YBR009C, strain hhf1, active compounds read low 0.994 | locus YBR021W, strain FUR4, active compounds read low 0.986 | locus YBR023C, strain chs3, active compounds read low 0.981 | locus YBR171W, strain sec66, active compounds read low 0.99 | locus YBR229C, strain ROT2, active compounds read low 0.995 | locus YBR231C, strain swc5, active compounds read low 0.999 | locus YBR279W, strain paf1, active compounds read low 0.994 | locus YCL011C, strain gbp2, active compounds read low 0.987 | locus YCL016C, strain dcc1, active compounds read low 0.953 | locus YCL029C, strain bik1, active compounds read low 0.99 | locus YCL061C, strain MRC1 (second series), active compounds read low 0.998 | locus YCL069W, strain vba3, active compounds read low 0.986 | locus YCR088W, strain abp1, active compounds read low 0.984 | locus YDL005C, strain med2, active compounds read low 0.989 | locus YDL035C, strain GPR1, active compounds read low 0.997 | locus YDL040C, strain nat1, active compounds read low 0.991 | locus YDL074C, strain BRE1, active compounds read low 1.06 | locus YDL101C, strain DUN1, active compounds read low 0.997 | locus YDL134C, strain PPH21, active compounds read low 0.987 | locus YDL185W, strain tfp1, active compounds read low 0.983 | locus YDL192W, strain arf1, active compounds read low 0.988 | locus YDR001C, strain nth1, active compounds read low 0.986 | locus YDR069C, strain doa4, active compounds read low 1 | locus YDR101C, strain arx1, active compounds read low 0.989 | locus YDR137W, strain rgp1, active compounds read low 0.932 | locus YDR150W, strain NUM1, active compounds read low 1 | locus YDR159W, strain sac3, active compounds read low 0.969 | locus YDR162C, strain NBP2, active compounds read low 0.999 | locus YDR195W, strain ref2 0.996 | locus YDR297W, strain sur2, active compounds read low 1 | locus YDR318W, strain mcm21, active compounds read low 0.977 | locus YDR334W, strain swr1, active compounds read low 0.978 | locus YDR335W, strain msn5, active compounds read low 0.973 | locus YDR363W, strain ESC2, active compounds read low 1.01 | locus YDR388W, active compounds read low 0.985 | locus YDR392W, strain spt3, active compounds read low 0.861 | locus YDR502C, strain sam2, active compounds read low 0.991 | locus YEL003W, strain gim4, active compounds read low 1.01 | locus YEL037C, strain rad23, active compounds read low 0.975 | locus YEL061C, strain CIN8 (second series), active compounds read low 1 | locus YEL061C, strain CIN8, active compounds read low 1 | locus YER002W, strain NOP16, active compounds read low 1 | locus YER015W, strain faa2, active compounds read low 1 | locus YER016W, strain bim1, active compounds read low 0.976 | locus YER110C, active compounds read low 0.988 | locus YER111C, strain swi4, active compounds read low 0.987 | locus YER155C, strain BEM2 (second series), active compounds read low 0.972 | locus YER155C, strain BEM2, active compounds read low 0.988 | locus YER167W, strain BCK2, active compounds read low 0.984 | locus YFR010W, strain ubp6, active compounds read low 1.02 | locus YGL078C, strain dbp3, active compounds read low 0.987 | locus YGL086W, strain mad1, active compounds read low 0.999 | locus YGL167C, strain pmr1, active compounds read low 0.992 | locus YGL173C, strain kem1, active compounds read low 0.998 | locus YGL227W, strain vid30, active compounds read low 1.01 | locus YGL240W, strain doc1, active compounds read low 1 | locus YGL248W, strain PDE1, active compounds read low 1 | locus YGL253W, strain hxk2, active compounds read low 1.02 | locus YGR078C, strain PAC10, active compounds read low 1.04 and 0.986 | locus YGR135W, strain pre9, active compounds read low 0.965 | locus YGR229C, strain SMI1, active compounds read low 1.01 and 1.05 | locus YGR252W, strain gcn5, active compounds read low 0.96 | locus YHR013C, strain ard1, active compounds read low 0.966 | locus YHR027C, strain rpn1, active compounds read low 1 | locus YHR030C, strain SLT2, active compounds read low 0.992 and 1.02 | locus YHR079C, strain IRE1 (second series), active compounds read low 0.988 | locus YHR079C, strain IRE1, active compounds read low 1.02 | locus YHR094C, strain hxt1, active compounds read low 0.98 | locus YHR129C, strain ARP1, active compounds read low 0.993 | locus YHR142W, strain chs7, active compounds read low 0.986 | locus YHR200W, strain rpn10, active compounds read low 0.984 | locus YIL066C, strain RNR3, active compounds read low 1 | locus YIL073C, strain SPO22, active compounds read low 0.925 | locus YIL125W, strain kgd1, active compounds read low 0.982 | locus YIR030C, strain dcg1, active compounds read low 0.978 | locus YJL092W, strain hpr5, active compounds read low 0.991 | locus YJL095W, strain BCK1 (second series), active compounds read low 0.982 | locus YJL095W, strain BCK1, active compounds read low 1.03 and 1.02 | locus YJL115W, strain asf1, active compounds read low 0.979 | locus YJL129C, strain trk1, active compounds read low 0.952 | locus YJL134W, strain LCB3, active compounds read low 0.995 | locus YJL154C, strain vps35, active compounds read low 0.989 | locus YJL164C, strain tpk1, active compounds read low 0.991 | locus YJL166W, strain qcr8, active compounds read low 0.997 | locus YJL168C, strain set2, active compounds read low 0.987 | locus YJL187C, strain SWE1 (second series), active compounds read low 1.02 | locus YJL187C, strain SWE1, active compounds read low 0.992 | locus YJR043C, strain POL32, active compounds read low 1.02 | locus YJR066W, strain TOR1, active compounds read low 0.948
